Growth data for 13 compounds are collected here from PubChem BioAssay (NCI).

This is part of a sample that, as a whole, favours compounds with a hit. Of some 83,000 tested, about 20% had one in any assay.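 Single-concentration screen, 48 h exposure, 96-well plates. Endpoint: percent growth. Below 10 = active.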 A number with no mark means an inactive call. Calls of active or inactive are those of the source.

Test systems include HCT-15 colon; HT29 colon; SNB-75 CNS; SNB-19 CNS; U251 CNS; PC-3 prostate; SK-MEL-5 melanoma; UACC-62 melanoma; LOX IMVI melanoma; SK-MEL-28 melanoma.
Holding throughout (test): NCI-60 one-dose screen, 48 h (100 = growth as untreated, 0 = no growth, -100 = all killed)
Holding throughout (settings): 10 µM

Take `CS(=O)(=O)Nc1ccc(Nc2c3ccccc3nc3cc(Cl)ccc23)cc1`: the growth is 39.6% with HCT-15 colon; 22.4% in the experiment with HT29 colon; 30.9% in the experiment on SNB-75 CNS; 44.7% in the experiment on SNB-19 CNS; 19.9% with U251 CNS; 33.8% in the experiment with PC-3 prostate. The growth is 18.6% in the experiment on SK-MEL-5 melanoma, 36.8% in the experiment with UACC-62 melanoma, 19.5% in the experiment on LOX IMVI melanoma and 72.6% with SK-MEL-28 melanoma.
Regarding `COc1cc(N=C2C(=O)N(Cc3ccccc3)c3ccccc32)cc(OC)c1OC`, the growth is 95.3% with HCT-15 colon; 103% in the experiment on HT29 colon; 82.6% with SNB-75 CNS; 95.1% in the experiment with SNB-19 CNS; 94.2% in the experiment with U251 CNS; 97.8% with PC-3 prostate. The growth in the experiment with SK-MEL-5 melanoma is 94.2%; in the experiment with UACC-62 melanoma, 90.8%; in the experiment on LOX IMVI melanoma, 86.9%; in the experiment with SK-MEL-28 melanoma, 113%.
Take `Cc1cc(C#Cc2ccccc2)ccc1-n1c(/C=C/c2cc(O)ccc2O)nc2ccccc2c1=O`: the growth with HCT-15 colon was -33.6% (active); with HT29 colon it was 11.8%; with SNB-75 CNS it was 16.2%; in the experiment with SNB-19 CNS, 26.6%; in the experiment with U251 CNS, 5.85% (active); with PC-3 prostate, 3.46% (active). In addition, the growth in the experiment with SK-MEL-5 melanoma was -84.5% (active); with UACC-62 melanoma, -55.6% (active); in the experiment with LOX IMVI melanoma it was -80.6% (active); in the experiment on SK-MEL-28 melanoma it was -45.3% (active).
On to `C/C(=N/NC(=O)c1sc(=S)n(C)c1N)c1cc2cc(Cl)ccc2o1`, for which the growth was 92.6% in the experiment with HCT-15 colon; 92.9% in the experiment on HT29 colon; 144% in the experiment on SNB-75 CNS; 98.8% in the experiment with SNB-19 CNS; 97.5% with U251 CNS; 101% in the experiment on PC-3 prostate. For the same compound, the growth with SK-MEL-5 melanoma was 11.3%; in the experiment with UACC-62 melanoma, 76.2%; in the experiment on LOX IMVI melanoma, 72.9%; with SK-MEL-28 melanoma, 128%.
For the compound `O=C1/C(=C/c2ccc(O)cc2)Oc2ccc(Cl)cc21`, the growth in the experiment with HCT-15 colon is 89.1%; in the experiment with HT29 colon, 155%; with SNB-75 CNS, 82.8%; in the experiment with SNB-19 CNS, 85.1%; in the experiment with U251 CNS, 89.9%; with PC-3 prostate, 95.1%. Also, the growth with SK-MEL-5 melanoma was 74.8%; in the experiment with UACC-62 melanoma, 82.5%; in the experiment on LOX IMVI melanoma, 82.3%; in the experiment on SK-MEL-28 melanoma, 142%.
For `O=C(NNc1nc(N2CCCC2)nc(N2CCCC2)n1)c1ccccc1`, the growth in the experiment with HCT-15 colon is 108%; in the experiment with HT29 colon, 102%; in the experiment with SNB-75 CNS it was 88.7%; in the experiment with SNB-19 CNS, 99.6%; in the experiment on U251 CNS, 98.5%; in the experiment with PC-3 prostate, 101%. Also, the growth was 110% in the experiment on SK-MEL-5 melanoma, 99.3% in the experiment on UACC-62 melanoma, 110% with LOX IMVI melanoma and 106% in the experiment on SK-MEL-28 melanoma.
Regarding `COc1ccc(-c2n/c(=C\c3c(O)[nH]c4ccccc34)cc3c2=Nc2ccccc2-3)cc1`, the growth was 1.23% (active) with HCT-15 colon; -37.1% (active) with HT29 colon; 66.1% with SNB-75 CNS; 63.1% with SNB-19 CNS; -61.4% (active) with U251 CNS; 43.3% in the experiment with PC-3 prostate. Further, the growth is 70% with SK-MEL-5 melanoma, 87.3% in the experiment on UACC-62 melanoma, 2.48% (active) in the experiment on LOX IMVI melanoma and -25.6% (active) with SK-MEL-28 melanoma.
As for `Cc1nc(N)sc1Sc1nc2ccc(Cl)cc2c(=O)n1-c1ccc(Oc2ccccc2)cc1`, the growth is 55.4% in the experiment with HCT-15 colon; 55.9% with HT29 colon; 96% in the experiment with SNB-75 CNS; 69.4% with SNB-19 CNS; 77.2% with U251 CNS; 48.9% with PC-3 prostate. Also, the growth with SK-MEL-5 melanoma was 76.1%; in the experiment on UACC-62 melanoma, 63.9%; in the experiment on LOX IMVI melanoma, 75.5%; in the experiment with SK-MEL-28 melanoma, 95.1%.
Regarding `COc1cccc2c1C(=O)c1c(O)c3c(c(O)c1C2=O)C[C@@](O)(C(=O)COC(=O)c1cccnc1)C[C@@H]3OC1CC(N)C(O)C(C)O1` (stereo not given in full), the growth with HCT-15 colon was 32.9%; in the experiment on HT29 colon, -29.5% (active); in the experiment on SNB-75 CNS, -75% (active); in the experiment on SNB-19 CNS, 5.16% (active); in the experiment on U251 CNS, -14.4% (active); in the experiment on PC-3 prostate it was -41.8% (active). The growth in the experiment with SK-MEL-5 melanoma is -49.1% (active); in the experiment on UACC-62 melanoma, -88.4% (active); in the experiment on LOX IMVI melanoma, 0.723% (active); in the experiment on SK-MEL-28 melanoma it was -13.8% (active).
With `COCCOC(=O)NC(=O)Nc1ccc(/C(=N/O)c2ccc(Cl)cc2)cc1`, the growth in the experiment with HCT-15 colon is 9.7% (active); in the experiment with HT29 colon it was -20.5% (active); with SNB-75 CNS, 19.9%; in the experiment on SNB-19 CNS, 31.4%; in the experiment on U251 CNS, 17.9%; in the experiment with PC-3 prostate, 26.1%. Also, the growth in the experiment on SK-MEL-5 melanoma was -17.2% (active); with UACC-62 melanoma it was 15.7%; in the experiment on LOX IMVI melanoma, 22.5%; in the experiment on SK-MEL-28 melanoma it was 69.1%.
In the case of `CC(C)/C(=N/O)c1ccccc1`, the growth is 110% in the experiment on HCT-15 colon; 97.4% with HT29 colon; 94.5% in the experiment with SNB-75 CNS; 102% in the experiment on SNB-19 CNS; 112% in the experiment on U251 CNS; 102% with PC-3 prostate. Besides, the growth in the experiment on SK-MEL-5 melanoma was 104%; with UACC-62 melanoma, 107%; in the experiment on LOX IMVI melanoma, 94.5%; in the experiment with SK-MEL-28 melanoma it was 113%.
In the case of `N=C(N)c1ccc(-c2ccc(-c3ccccc3)s2)s1`, the growth in the experiment on HCT-15 colon was -36.4% (active); with HT29 colon, -70.1% (active); in the experiment with SNB-75 CNS, -6.07% (active); with SNB-19 CNS it was 10%; with U251 CNS, -74.6% (active); in the experiment with PC-3 prostate it was -26% (active). The growth in the experiment on SK-MEL-5 melanoma was 14.5%; in the experiment with UACC-62 melanoma, -84.9% (active); in the experiment with LOX IMVI melanoma it was -69.2% (active); in the experiment with SK-MEL-28 melanoma, -95.9% (active).
In the case of `CCOc1ccc2c(c1)CC[C@@H]1[C@@H]2CC[C@]2(C)[C@@H](O)[C@@H](O)C[C@@H]12`, the growth with HCT-15 colon is 95%; with HT29 colon, 109%; with SNB-75 CNS it was 107%; with SNB-19 CNS, 99%; in the experiment on U251 CNS it was 95%; in the experiment with PC-3 prostate, 91.2%. Besides, the growth in the experiment with SK-MEL-5 melanoma was 96.8%; in the experiment with UACC-62 melanoma, 94.4%; with LOX IMVI melanoma, 102%; in the experiment on SK-MEL-28 melanoma, 100%.
